Structures can show the parent of a compound that is named as a salt. Where two headings read alike, the source gives them in different places. The campaign covered roughly 3,300 compounds. About 95 (3%) showed an effect of 50% or more. For the sample, strong results were picked, then their nearest neighbours and some compounds at random.
Test system: HCoV-229E
Parameters: species or system Huh-7; HTS, protection from HCoV-229E induced cell death, luminescent cell viability (CellCounting-Lite 2.0), inhibition rate
Details: 24 h post infection, 1 h compound pre-incubation, 10 µM, inhibitor

SMILES	229E Inhibition rate	229E Inhibition rate (229E Inhibition rate, 24 h)
CC(=O)NCC(=O)O [N-Acetylglycine]	10.2%	–
COc1c(CC=C(C)C)c(O)cc2oc(=O)c3c4ccc(O)cc4oc3c12 [Neoglycyrol]	90.8%	–
CC(C)=CCc1cc2c(cc1O)oc(=O)c1c3ccc(O)cc3oc21 [Psoralidin]	43.7%	–
COc1c(CC=C(C)C)c(O)cc2oc(=O)c(-c3ccc(O)cc3O)cc12 [Glycycoumarin]	5.6%	–
C[n+]1cccc(C(=O)[O-])c1 [Trigonelline (chloride)]	–	13.3%
CC1=C2[C@@H](OC1=O)[C@H](O)[C@]13[C@H]4C[C@@H](C(C)(C)C)[C@]15[C@@H](OC(=O)[C@@H]5O)O[C@@]23C(=O)O4 [Ginkgolide K]	62%	–
C[C@@H]1C(=O)O[C@H]2[C@H](O)[C@@]34[C@H]5C[C@@H](C(C)(C)C)[C@]36[C@@H](OC(=O)[C@@H]6O)O[C@@]4(C(=O)O5)[C@@]12O [Ginkgolide B]	25.6%	–
C[C@@H]1C(=O)O[C@H]2C[C@@]34[C@H]5C[C@@H](C(C)(C)C)[C@]36[C@@H](OC(=O)[C@@H]6O)O[C@@]4(C(=O)O5)[C@]21O [Ginkgolide A]	11.6%	–
OC[C@H]1O[C@@](CO)(OC[C@@]2(OC[C@@]3(OC[C@@]4(OC[C@@]5(OC[C@@]6(OC[C@@]7(OC[C@@]8(O[C@H]9O[C@H](CO)[C@@H](O)[C@H](O)[C@H]9O)O[C@H](CO)[C@@H](O)[C@@H]8O)O[C@H](CO)[C@@H](O)[C@@H]7O)O[C@H](CO)[C@@H](O)[C@@H]6O)O[C@H](CO)[C@@H](O)[C@@H]5O)O[C@H](CO)[C@@H](O)[C@@H]4O)O[C@H](CO)[C@@H](O)[C@@H]3O)O[C@H](CO)[C@@H](O)[C@@H]2O)[C@@H](O)[C@@H]1O [Fructo-oligosaccharide DP9/GF8]	41%	–
CCc1ccc(O)cc1O [4-Ethylresorcinol]	19.1%	–
CC(C)=CCC1=CC(=O)c2ccccc2C1=O [Deoxylapachol]	8.4%	–
CC(C)=CCC1=C(O)C(=O)c2ccccc2C1=O [Lapachol]	54.4%	–
CC(C)=CCC/C(C)=C/CC/C(C)=C/CC/C(C)=C/CC1=C(C)C(=O)c2ccccc2C1=O [Menaquinone-4]	4.1%	–
C[C@@H]1O[C@@H](O[C@H]2[C@H](O[C@H]3CC[C@@]4(C)[C@@H](CC[C@]5(C)[C@@H]4CC=C4[C@@H]6CC(C)(C)CC[C@]6(C(=O)O)CC[C@]45C)[C@]3(C)CO)OC[C@H](O)[C@@H]2O)[C@H](O)[C@H](O[C@@H]2O[C@H](CO)[C@@H](O[C@@H]3O[C@H](CO)[C@@H](O)[C@H](O)[C@H]3O)[C@H](O)[C@H]2O)[C@H]1O [Macranthoside B]	9.3%	–
NCCc1cc(O)c(O)c(O)c1 [5-Hydroxydopamine hydrochloride]	11.7%	–
O=P(O)(O)OC(CO)CO [β-Glycerophosphate (disodium salt hydrate)]	11.7%	–
COc1cc(OC)c(CCC(=O)c2ccc(O)cc2)c(OC)c1 [Loureirin B]	16%	–
Oc1cc2cc[nH]c2cc1O [5,6-Dihydroxyindole]	1.6%	–
CC(=O)O[C@@H]1C[C@H](O)[C@@]23CO[C@@H](O)[C@]1(C)[C@@H]2C[C@@H](O)[C@]1(C)[C@@H]3C(=O)[C@H](OC(C)=O)[C@@]2(C)[C@H](c3ccoc3)C[C@H]3O[C@]321 [Toosendanin]	23.4%	–
C[C@@H](CO[C@@H]1O[C@H](CO)[C@@H](O)[C@H](O)[C@H]1O)[C@@H]1CC[C@@]2(CC[C@]3(C)[C@H](CC[C@@H]4[C@@]5(C)CC[C@H](O[C@@H]6O[C@H](CO)[C@@H](O)[C@H](O)[C@H]6O[C@@H]6OC[C@@H](O)[C@H](O)[C@H]6O)[C@@](C)(CO[C@@H]6O[C@H](CO)[C@@H](O)[C@H](O)[C@H]6O)[C@@H]5CC[C@]43C)[C@H]2O)CO1 [Hosenkoside M]	10.1%	–
C[C@@H](CO[C@@H]1O[C@H](CO)[C@@H](O)[C@H](O)[C@H]1O)[C@@H]1CC[C@@]2(CC[C@]3(C)[C@H](CC[C@@H]4[C@@]5(C)CC[C@H](O[C@@H]6O[C@H](CO)[C@@H](O)[C@H](O)[C@H]6O[C@@H]6O[C@H](CO)[C@@H](O)[C@H](O)[C@H]6O)[C@@](C)(CO[C@@H]6O[C@H](CO)[C@@H](O)[C@H](O)[C@H]6O)[C@@H]5CC[C@]43C)[C@H]2O)CO1 [Hosenkoside K]	58.2%	–
C[C@H](CO[C@@H]1O[C@H](CO)[C@@H](O)[C@H](O)[C@H]1O)[C@H]1CC[C@@]2(CC[C@]3(C)[C@H](CC[C@@H]4[C@@]5(C)CC[C@H](O[C@@H]6O[C@H](CO)[C@@H](O)[C@H](O)[C@H]6O[C@@H]6O[C@H](CO)[C@@H](O)[C@H](O)[C@H]6O)[C@@](C)(CO)[C@@H]5CC[C@]43C)[C@H]2O)CO1 [Hosenkoside B]	10.3%	–
O=C(O)C(=O)Cc1ccc(O)cc1 [4-Hydroxyphenylpyruvic acid]	21.1%	–
O=C(O)Cc1ccc(O)c(O)c1 [3,4-Dihydroxybenzeneacetic acid]	39.5%	–
O=C(O)Cc1ccc(O)cc1 [4-Hydroxyphenylacetic acid]	52.1%	–
CN(C)CC(=O)O [N-Methylsarcosine]	11.2%	–
COc1cc(/C=C/C(=O)OC(C)C)ccc1O [Isopropyl ferulate]	36.5%	–
C[C@@H]1O[C@@H](Oc2cc(O)c3c(c2)O[C@H](c2ccc(O)c(O)c2)[C@@H](O)C3=O)[C@H](O)[C@H](O)[C@H]1O [Taxifolin 7-O-rhamnoside]	9.6%	–
C[C@H](CC[C@@H](O)C(C)(C)O)[C@H]1CC[C@@]2(C)[C@@H]3CC=C4[C@@H](CC[C@H](O)C4(C)C)[C@]3(C)C(=O)C[C@]12C [Bryodulcosigenin]	12.5%	–
COc1cc2ccc(=O)oc2c(O[C@@H]2O[C@H](CO)[C@@H](O)[C@H](O)[C@H]2O)c1O [Fraxin]	10.9%	–

Source: publication PMC12431657, “Discovery and mechanistic insights of dibenzoylmethane as a broad spectrum inhibitor of coronavirus” (PLOS Pathogens, 2025)
